Shown are actives, neighbours in structure and some others; about 2.6% of the full set was active somewhere.
Cruzain Triton = qHTS Assay for Promiscuous and Specific Inhibitors of Cruzain (with detergent) | Cruzipain (Trypanosoma cruzi), P25779 | purified cruzain, Z-FR-AMC fluorescence, 0.01% Triton | Potency, µM, most hits filed as inhibitors | 200,000 tested, 0.43% active | AID 1478, 2009; note: nearly all actives have a fitted effect of over 40% in size
Target sequence (P25779 123-467 limits assumed): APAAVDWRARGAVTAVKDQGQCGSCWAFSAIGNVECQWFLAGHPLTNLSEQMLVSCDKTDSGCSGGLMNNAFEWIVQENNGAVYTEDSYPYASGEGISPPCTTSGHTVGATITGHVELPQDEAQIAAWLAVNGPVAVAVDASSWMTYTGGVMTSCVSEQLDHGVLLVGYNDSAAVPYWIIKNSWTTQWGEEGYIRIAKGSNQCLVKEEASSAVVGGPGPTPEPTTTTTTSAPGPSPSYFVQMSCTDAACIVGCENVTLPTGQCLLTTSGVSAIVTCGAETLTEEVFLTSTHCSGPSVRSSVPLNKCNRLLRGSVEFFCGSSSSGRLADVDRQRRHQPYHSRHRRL
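Read-out: AMC fluorescence (360 nm excitation, 450 nm emission), four reads over 2 min, first-to-third difference used. Conditions: cruzain 1.5 nM, Z-FR-AMC 2 uM, pH 5.5 acetate, 5 mM DTT, 0.01% Triton X-100.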
Cruzain noTriton = qHTS Assay for Promiscuous and Specific Inhibitors of Cruzain (without detergent). purified cruzain, Z-FR-AMC fluorescence, no detergent. Potency, µM, actives largely listed as inhibitors. 200,000 tested, 2.3% active; note: nearly all actives have a fitted effect of over 40% in size
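Detergent-free condition (0.00005% Triton X-100) in acetate buffer pH 5.5 with DTT. 1.5 nM enzyme and compound were pre-mixed 15 min, then 2 uM Z-FR-AMC substrate added; reaction progress from fluorescence change between first and third reads (60 s).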
Hits are given with their value; i = inactive; ? = inconclusive. Calls come from the whole dose curve; as a rule, active = well fitted curve in the direction sought with a large enough effect; inconclusive = small, poorly fitted or top-dose-only effect, or another doubt; inactive = no such curve, though single readings can be large; an effect the other way counts as inactive or inconclusive.

SMILES	Cruzain Triton	Cruzain noTriton
O=P1(O)Oc2c(c(-c3ccccc3)cc3ccccc23)-c2c(-c3ccccc3)cc3ccccc3c2O1	i	?
O=C(c1ccccc1)N(Cc1ccc2c(c1)OCO2)Cc1nc2ccccc2c(=O)[nH]1	i	i
COc1ccc(CC(=O)NNC(=O)c2cccs2)cc1	i	i
COc1ccc(CC(=O)Nc2ccc(-c3noc(-c4cc(OC)c(OC)c(OC)c4)n3)cc2)cc1	i	i
COC(=O)CSc1nnc([C@H](Cc2ccccc2)NC(=O)OC(C)(C)C)o1	i	i
CCCCCCCCCCCCC/C=C\[C@@H](O)[C@@H](N)CO	i	i
COC(=O)c1c(-c2cccs2)csc1NC(=O)COc1c(C)ccc(C)c1C	i	25µM
O=C(CNc1cc(S(=O)(=O)N2CCCC2)ccc1OCC(F)(F)F)Nc1ccc(SC(F)F)cc1	i	16µM
Cc1ccc(Sc2c(C)nn(-c3ccccc3)c2OC(=O)CC(C)C)cc1	i	i
Cc1cccc(NC(=O)CSc2nc3ccc(NC(=O)COc4ccc(Cl)cc4)cc3s2)c1	i	7.9µM
O=[N+]([O-])c1ccc(Nc2nc(N/N=C/c3cccc(F)c3)nc(N3CCCC3)n2)cc1	i	16µM
Cc1cccc(CNc2nc(-c3ccoc3)nc3ccccc23)c1	i	?
CCOC(=O)C1=C(C)NC(=O)C(C#N)C1c1ccco1 (stereo not given)	i	i
Cc1csc(NC(=O)COc2ccc3c(C)cc(=O)oc3c2)n1	i	i
Cc1ccc(CNC(=O)CSc2nc(=O)[nH]c3c2CCCC3)cc1	i	i
COCCNC(=O)Cc1ccc(NC(=O)N2CCCCc3ccccc32)cc1	i	i
COc1cc(NC(=O)CN2CCCCC2)c(C)cc1[N+](=O)[O-]	i	i
CC1CCCC(NC(=O)C2CCCN2S(=O)(=O)c2cccc3nsnc23)C1C (stereo not given)	i	?
Cc1ccccc1CCNC(=O)c1ccc2c(c1)c(C)c(C)n2C	i	?
CC(=O)OC1CC2C(C)(C)C(O)C=C[C@@]2(C)C2CC[C@@]3(C)C(c4ccoc4)OC(=O)C4OC43[C@]12C (stereo not given in full)	i	?
COc1ccc(Br)cc1CNC(=O)C1CCN(c2nnc(-n3cccc3CNc3ccc(C)cc3)s2)CC1	i	32µM
COc1ccccc1[C@H]1C(c2cccc(Cl)c2)=NN(c2ccccc2)[C@@H]1CO	i	?
COc1ccc(-c2nc(C#N)c(N3CC(C)OC(C)C3)o2)cc1OC (stereo not given)	i	i
CCn1c(SCC(=O)Nc2cc(F)ccc2C)nnc1-c1ccccc1O	i	i
OC[C@@H]1[C@@H](c2ccccc2)C(c2ccccc2)=NN1c1ccccc1	i	28µM
SMILES	Cruzain Triton	Cruzain noTriton
CCC(C)(C)NC(=S)Nc1ccc(-c2nc3ccc(C)cc3s2)cc1	i	?
Cc1ccc(NC2=NC(C(=O)Nc3ccc(C)c(C)c3)CC(=O)N2)cc1 (stereo not given)	i	i
Cc1c(Cl)cccc1NC(=O)CSc1nc(=O)n(Cc2ccccn2)c2c1CCC2	i	i
Oc1oc(-c2ccccc2)nc1C=Nc1cccc2ccccc12	i	?
CCn1c(-c2cc(Br)cc(OC)c2O)nc2cc(S(=O)(=O)N(C)C)ccc21	i	20µM
O=C(O)C(Cc1ccccc1)N1C(=O)/C(=C/c2cccc3ccccc23)SC1=S (stereo not given)	31.6µM	?
CCc1ccc(NC(=O)CSc2nnc(COc3ccc4c(c3)CCCC4)o2)cc1	i	16µM
Cc1cc(C)nc(SCc2cc(=O)c(OC(=O)c3ccco3)co2)n1	25.1µM	?
CC1(C)Cc2c(C#N)c(N3CCCC3)nc(-c3ccco3)c2CO1	i	?
O=C(CCSCCC(=O)NCc1ccco1)NCc1ccco1	i	i
CCc1nc2cccnc2n1-c1ccc(CC(=O)Nc2ccc(C)cc2)cc1	i	i
O=C(c1ccccc1)N1CCN(C(=O)c2ccc([N+](=O)[O-])cc2)CC1	i	i
CCCCNC(=O)CC1Nc2ccccc2NC1=O (stereo not given)	i	i
COc1ccccc1C1CC(=O)Oc2cc(OC)c(OC)c(OC)c21 (stereo not given)	i	i
Cc1ccc(C)c(-c2csc(N)c2C(=O)OC(C)C)c1	i	i
N#Cc1ccc(C(=O)Nc2cc(S(=O)(=O)N3CCCC3)ccc2OCC(F)(F)F)cc1	i	i
c1ccc(-c2nnc(CSc3nc4ccccc4[nH]3)o2)cc1	i	13µM
COc1ccc(CNC(=O)c2cc3sccc3n2Cc2ccc(F)cc2)cc1	i	i
CN(C(=O)CSc1nc(-c2ccccc2)cs1)C1CCS(=O)(=O)C1 (stereo not given)	i	i
CCOC(=O)c1c(-c2ccccc2)csc1NC(=O)c1cc(=O)c2ccc(C)cc2o1	i	i
COc1cc2c(cc1OC)-c1cc(N3CCCc4ccccc43)nc(=O)n1CC2	i	i
c1coc(CN2CN=C(Nc3nc4ccccc4s3)NC2)c1	?	13µM
O=C(/C=C/c1ccc(N2CCCCC2)c([N+](=O)[O-])c1)c1ccc(S(=O)(=O)N2CCCC2)cc1	i	31.6µM
O=C(CC1S/C(=N/N=C/C=C/c2ccccc2)NC1=O)Nc1ccc(Cl)c(Cl)c1 (stereo not given)	i	6.31µM
COc1ccc(/C=N/N=C2/NC(=O)C(c3ccccc3)S2)c(OC)c1 (stereo not given)	i	?
COc1ccc(S(=O)(=O)N2Cc3ccccc3CC2C(=O)Nc2ccc3c(c2)OCO3)cc1 (stereo not given)	i	25.1µM
O=C1CSC(c2cn(-c3ccccc3)nc2-c2cc3ccccc3oc2=O)N1Cc1ccco1 (stereo not given)	28µM	?
Brc1cccc(-c2nnc(-c3ccccc3)o2)c1	i	i

Compound activity: PubChem BioAssay, National Center for Advancing Translational Sciences (NCATS)
